Screen size: about 310,000 compounds; about 14,000 (4.5%) showed an effect of 50% or more. Effects have a minus sign here. This excerpt belongs to a sample that is enriched for strong results.
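Also: peak tail current of the secondary pulse compared with the same well before compound.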

The target of this test is human ether-à-go-go-related gene (hERG) potassium channel (human, UniProt Q12809). Put plainly: primary screen, population patch clamp on CHO cells stably expressing hERG; higher = less effect of the substance.
human ether-à-go-go-related gene (hERG) potassium channel, sequence (Q12809 whole entry, looked up): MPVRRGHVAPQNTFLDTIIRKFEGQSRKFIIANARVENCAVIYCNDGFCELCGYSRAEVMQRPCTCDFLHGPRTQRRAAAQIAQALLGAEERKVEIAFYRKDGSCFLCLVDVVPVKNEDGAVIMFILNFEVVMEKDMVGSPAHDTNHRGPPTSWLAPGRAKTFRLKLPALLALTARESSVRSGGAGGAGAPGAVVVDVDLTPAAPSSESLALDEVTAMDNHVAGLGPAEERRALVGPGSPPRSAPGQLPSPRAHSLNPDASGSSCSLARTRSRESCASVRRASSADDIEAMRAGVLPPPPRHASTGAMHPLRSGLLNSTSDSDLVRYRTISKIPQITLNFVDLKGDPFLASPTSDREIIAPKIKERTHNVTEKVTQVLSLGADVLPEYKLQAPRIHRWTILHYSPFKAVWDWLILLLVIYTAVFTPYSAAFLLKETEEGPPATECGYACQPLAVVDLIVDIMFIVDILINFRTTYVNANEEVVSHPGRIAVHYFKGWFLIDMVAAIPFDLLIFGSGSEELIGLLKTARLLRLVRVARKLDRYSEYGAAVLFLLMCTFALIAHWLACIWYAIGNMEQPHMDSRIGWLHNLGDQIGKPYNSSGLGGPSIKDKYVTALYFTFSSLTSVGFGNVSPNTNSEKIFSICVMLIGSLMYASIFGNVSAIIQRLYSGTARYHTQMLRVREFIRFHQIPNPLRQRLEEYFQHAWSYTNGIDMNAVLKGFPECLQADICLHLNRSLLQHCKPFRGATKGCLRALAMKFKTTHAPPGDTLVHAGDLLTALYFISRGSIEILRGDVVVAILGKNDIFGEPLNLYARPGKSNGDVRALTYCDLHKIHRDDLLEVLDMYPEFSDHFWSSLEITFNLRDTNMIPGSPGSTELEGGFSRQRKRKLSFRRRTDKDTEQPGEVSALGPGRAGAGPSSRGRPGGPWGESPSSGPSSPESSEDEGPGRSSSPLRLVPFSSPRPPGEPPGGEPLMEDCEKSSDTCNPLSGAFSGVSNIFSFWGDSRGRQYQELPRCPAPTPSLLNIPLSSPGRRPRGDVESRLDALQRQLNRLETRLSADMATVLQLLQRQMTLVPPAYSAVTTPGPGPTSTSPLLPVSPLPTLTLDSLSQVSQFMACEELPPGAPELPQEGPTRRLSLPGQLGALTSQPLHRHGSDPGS
For `CCOC(=O)C1CCN(C(=O)CSc2ccc(Cl)cc2)CC1`, the “hERG current change (%, negative = inhibition) at 10uM” value is -32.5%. As for `CCN(CC(=O)Nc1c(F)cccc1F)C(=O)Cc1csc(-c2ccc(OC)c(OC)c2)n1`, the figure is -2.82%; as for `COc1ccc(C(c2nnnn2Cc2cccs2)N2CCN(c3ccccc3)CC2)cc1OC` (stereo not drawn), -63.5%. As for `CC(=O)Nc1ccc(S(=O)(=O)N2CCN=C2C)cc1`, the figure is 5.24%; as for `Cc1ccc(NC(=O)CC(C(=O)O)c2ccccc2)cc1` (stereo not drawn), 8.15%; as for `CN1CCN(CC(O)COc2ccccc2)CC1` (stereo not drawn), -0.905%.

In the case of `O=S(=O)(O)c1ccc(N=NNc2ccc(Br)cc2)cc1`, the “hERG current change (%, negative = inhibition) at 10uM” value is 30.7%. As for `O=C(Nc1ccccc1-c1ccccc1)c1ccccc1`, the figure is 13.2%; as for `COCCNc1nc(SCC(=O)N2CCN(c3ccccc3)CC2)nc2ccccc12`, -86.9%; as for `O=C(CSc1nnc2ccc(-c3ccncc3)nn12)Nc1ccc(F)cc1`, -63.2%. The value for `CC(=O)c1ccc(NC(=O)C2CC(c3ccc(F)cc3)=NO2)cc1` (stereo not drawn) was -6.78%; that for `Cc1cc(C)cc(C(=O)NC(CC(N)=O)c2ccc(NC3CCCC3)c([N+](=O)[O-])c2)c1` (stereo not drawn) was 13.2%.

On to `CCc1ccc(CN2CCCC(C(=O)c3sccc3C)C2)o1` (stereo not drawn), for which the “hERG current change (%, negative = inhibition) at 10uM” value was determined as 2.99%.

For the compound `Cc1ccc2c(c1)c1ncnc(N3CCc4ccccc4C3)c1n2C`, the “hERG current change (%, negative = inhibition) at 10uM” value is recorded as 0.68%. As for `Cc1nnc(SCC(=O)NCc2ccco2)n1-c1ccccc1`, the “hERG current change (%, negative = inhibition) at 10uM” value is reported as 26.1%. For `O=C(NCc1ccccn1)c1cc(-c2ccccc2)nc2ccccc12`, the “hERG current change (%, negative = inhibition) at 10uM” value is given as -25.2%. Take `O=c1[nH]c(CN2CCN(S(=O)(=O)/C=C/c3ccccc3)CC2)nc2cc(Cl)ccc12`: the “hERG current change (%, negative = inhibition) at 10uM” value is -65.8%.

For the compound `Cc1ccc(S(=O)(=O)N(CC(=O)NCc2ccncc2)C2CCCCC2)cc1`, the “hERG current change (%, negative = inhibition) at 10uM” value is -63%. As for `CCN(CC)c1ccc(CNCCc2ccc(F)cc2)cc1.Cl`, the figure is -58.8%; as for `N=c1c2c(-c3ccccc3)c(-c3ccccc3)n(Cc3ccco3)c2ncn1CCN1CCOCC1`, -75.9%. The value for `CC1(c2ccccc2)CC(C)(C)N2C(=O)C(=O)c3cccc1c32` (stereo not drawn) was 19.6%; that for `Cc1cc(NC(=O)C2CC=CCC2C(=O)O)no1` (stereo not drawn) was -1.9%; that for `Clc1ccc(-n2nnnc2-c2cnc3ccc(Cl)cc3c2-c2ccccc2)cc1` was 5.46%. Turning to `O=C(NCC(=O)N(c1ccc(F)cc1)C(C(=O)NC1CCCC1)c1cccnc1)c1cccs1` (stereo not drawn), the “hERG current change (%, negative = inhibition) at 10uM” value is 7.21%.

In the case of `Cc1sc(NC(=O)c2ccccc2)c(C(c2ccccn2)N2CCN(CCO)CC2)c1C` (stereo not drawn), the “hERG current change (%, negative = inhibition) at 10uM” value is given as -53.7%. Consider `Cc1nn(Cc2ccc(C(=O)N3N=C(C(F)F)CC3(O)C(F)F)cc2)c(C)c1[N+](=O)[O-]` (stereo not drawn), for which the “hERG current change (%, negative = inhibition) at 10uM” value is reported as -62.9%. The value for `CSc1ccc(CN2CCN(Cc3ccc([N+](=O)[O-])cc3)CC2)cc1.O=C(O)C(=O)O` was -78.1%. As for `COc1ccc(CN(C(=O)c2cc(=O)c3ccccc3o2)C2CCS(=O)(=O)C2)cc1` (stereo not drawn), the figure is -30.4%. The value for `Cc1csc(SCC(=O)Nc2nc(-c3ccccc3)cs2)n1` was -8.35%. `COc1ccc(C2=NS(=O)(=O)N(C)C(C(=O)NCc3ccco3)=C2)cc1OC`: the “hERG current change (%, negative = inhibition) at 10uM” value is recorded as -48.9%. On to `CCC1Oc2ccc(C)cc2N(CC(=O)N2CCN(c3ccc(F)cc3)CC2)C1=O` (stereo not drawn), for which the “hERG current change (%, negative = inhibition) at 10uM” value is listed as -54.1%. As for `Cc1cc(C)n(-c2cc(N3CCN(S(=O)(=O)c4ccc5ccccc5c4)CC3)ccc2[N+](=O)[O-])n1`, the “hERG current change (%, negative = inhibition) at 10uM” value amounted to -1.13%.

In the case of `O=C(CCC(=O)N1CCN(c2ccc(O)cc2)CC1)c1cccs1`, the “hERG current change (%, negative = inhibition) at 10uM” value is reported as -3.11%.

Consider `COc1ccc(Oc2nccc(OC)c2C#N)cc1`, for which the “hERG current change (%, negative = inhibition) at 10uM” value is -0.188%.

Regarding `O=C1NC2(CCCCCC2)Cc2ccccc21`, the “hERG current change (%, negative = inhibition) at 10uM” value was found to be -21.2%. The value for `Cl.Fc1ccc(CCNCc2cccc(Cl)c2)cc1` was -16.5%.

For the compound `COc1cccc(C(=O)NC2CCCN(C3Cc4ccccc4C3)C2)c1OC` (stereo not drawn), the “hERG current change (%, negative = inhibition) at 10uM” value is -41.7%. Turning to `O=C(COc1ccc(Cl)cc1)N1CCN(Cc2ccccc2)CC1`, the “hERG current change (%, negative = inhibition) at 10uM” value is -32.9%. The value for `COc1ccc(/C=N/NC(=O)c2cccnc2)cc1CN1CCOCC1` was 13.6%; that for `CC1(/[N+]([O-])=C\c2ccccc2F)CCCCC1=O` (stereo not drawn) was 8.53%; that for `CC(C)N1CC(C(=O)O)CC1=O` (stereo not drawn) was 19%. With `COc1ccc(C(=O)Cn2nc(CNc3ccc(Br)cc3)[n+]3c2CCCCC3)cc1.[Br-]`, the “hERG current change (%, negative = inhibition) at 10uM” value is 15.4%. On to `Cc1ccc(CN2CCN(Cc3ccc4ncccc4c3)CC2CCO)cc1` (stereo not drawn), for which the “hERG current change (%, negative = inhibition) at 10uM” value is reported as -58.9%.

On to `CC12CCC(C(=O)NCCc3ccccc3)(OC1=O)C2(C)C` (stereo not drawn), for which the “hERG current change (%, negative = inhibition) at 10uM” value is recorded as 9.83%. As for `O=C(COc1ccccc1)Nc1ccc([N+](=O)[O-])cc1`, the figure is 1.57%; as for `C=C(C)C1Cc2c(C)nn(-c3ccccn3)c2C1` (stereo not drawn), 11%; as for `O=C(c1ccc(Cl)cc1)C1CCN(C(=O)c2ccc(F)cc2)CC1`, -34.7%. As for `CSc1nc(N)nc(SCCS(=O)(=O)c2ccc(Cl)cc2)c1C#N`, the figure is -3.5%; as for `O=C(c1cc2ccccc2oc1=O)N(Cc1ccccc1)C1CCS(=O)(=O)C1` (stereo not drawn), -12.2%; as for `CCN(CC(=O)Nc1ccc(OC)cc1)C(=O)CSCC(=O)Nc1ccc(C)cc1`, -23.5%. The value for `COc1ccc(Cc2nc3ccc(C(=O)N(C)CCn4ccnc4)cc3o2)cc1OC` was 15.5%; that for `COCCCNC(=O)Cn1c(=O)n(Cc2ccccc2Cl)c(=O)c2cc(OC)c(OC)cc21` was 9.48%; that for `Cc1c(NC(=O)C(C)OC(=O)CC2CC3CCC2C3)c(=O)n(-c2ccccc2)n1C` (stereo not drawn) was -9.36%. As for `CCn1c2ccccc2c2cc(/C=N/n3cnnc3)ccc21`, the “hERG current change (%, negative = inhibition) at 10uM” value is on record as -13.4%. As for `O=C(Nc1cccnc1)c1cccc(S(=O)(=O)N2CCc3ccccc32)c1`, the figure is 11%.

In the case of `CC(=O)Nc1ccc(S(=O)(=O)N(C)CC(=O)OCC(=O)N(C)C2CCS(=O)(=O)C2)cc1` (stereo not drawn), the “hERG current change (%, negative = inhibition) at 10uM” value is on record as 18.8%. The value for `C=CCSc1nc(N)cc(=O)[nH]1` was 0.914%.

The values above are taken from publication PMC4336329 (PLoS ONE, 2015).
